We go through 22 molecules from article PMC12136788.

Numbering of substitutions follows the chain as printed. Over roughly 5,800 sequences, “enrichment r” has its median near 0.68; the highest 2% begin near 11. Many of the other results were omitted from the sample, so the highest values are more common in it than they were.

T1: UNK ZnF1-6 (called full-length) (human, UniProt Q9C0B0 30-357)
T1 sequence: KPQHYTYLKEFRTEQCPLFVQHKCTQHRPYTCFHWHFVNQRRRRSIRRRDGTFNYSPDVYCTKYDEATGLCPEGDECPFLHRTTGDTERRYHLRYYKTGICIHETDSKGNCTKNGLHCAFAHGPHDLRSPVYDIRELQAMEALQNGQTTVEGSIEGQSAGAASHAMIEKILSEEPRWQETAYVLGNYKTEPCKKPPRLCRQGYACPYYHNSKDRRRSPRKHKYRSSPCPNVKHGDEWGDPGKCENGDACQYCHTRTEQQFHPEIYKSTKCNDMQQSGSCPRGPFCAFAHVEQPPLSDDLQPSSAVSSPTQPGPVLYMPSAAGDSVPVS

B1: chr3:23980279:23980388:+|3pUTR|ENSG00000174738|unk|FALSE|unique (ssRNA)
RNA: GGGAGUUCUACAGUCCGACGAUCUUUUUCUUUUCCAAUAUAAAGUUUGCUGAAUGUACAAGAAGAGUUUAUCACUUAGGAUAUAGAAUUUUUUUAGGGGUUGGGGGAGGGGAUCUGUUAGGAAACUGUUACCUAUAAACAAAGCAACAGAGGAUUGAGCAUCA
B2: chr1:6525536:6525637:-|3pUTR|ENSG00000162408|msi1|total|mutant (ssRNA)
RNA: GGGAGUUCUACAGUCCGACGAUCACAGUUUGUGUGCCAUUAAAACAGAGAUUCCUCAGAAAGUUCUUCAGGGACCUGGUUAUCCGAAUCAGGAUAAAAAUAAGGAAACUGGGGCCAUUACAAUGUACCGAGAAGGAAGGAAGACAACAGAGGAUUGAGCAUCA
B3: chr1:85021069:85021276:-|CDS|ENSG00000055732|control|control|control (ssRNA)
RNA: GGGAGUUCUACAGUCCGACGAUCGAUAUGUUUGCCACGUUUGCAAAAAUGCAGCAAAAAAGUUACUUAGUCUGGCUGUUUAGUAGAAUUUACCUCUACUCAUUCAUCAGCCUCUUUAUAUAUAUGAUUUUAAGUCUUUUCAUUCAACAGAGGAUUGAGCAUCA
B4: chr1:42176760:42176861:-|3pUTR|ENSG00000198815|msi1|FALSE|bound_elsewhere (ssRNA)
RNA: GGGAGUUCUACAGUCCGACGAUCGUCGCUCAGAUGUCCUUUGAAGUGGGAGGGAAUCAAUCCGGGGAUAAUUUCAAAUGGAAUAGAGUAUUUUGAUAUUGUUCAUUCAGAGGGUGAUGUGUACAUAUCUAUAUUGUAUAUAUGCAACAGAGGAUUGAGCAUCA
B5: chr8:108778973:108784180:-|three_prime_utr|ENSG00000164841|control|control|control (ssRNA)
RNA: GGGAGUUCUACAGUCCGACGAUCAAGUUUAUUUCACAAACCAACAGCCAGUAAGUGUUUUUGUUCUCUAUGUGUCUUCUAUUUAGAAGAAAAGCCAUGUAAGAUGUAUAAGAAACCACAACCAGCCACACCUAUCCUUCUGAACAACAGAGGAUUGAGCAUCA
B6: ENSG00000072803:stop:overlap|stop_codon|ENSG00000072803|stop_codon|NA|stop_codon (ssRNA)
RNA: GGGAGUUCUACAGUCCGACGAUCCUGGAUACAGUAAACGGAAAGAAUCUUGGAAGAUGCUUGACUGCUGUCUUUUCUCAGACUAGUCUGAAAGGGAAAACCCCCAUUCAUUCUGGAUUGGUGGAUCUGAAGUACAAAAUAUUUCAACAGAGGAUUGAGCAUCA
B7: chrX:47571900:47572933:-|three_prime_utr|ENSG00000008056|control|control|control (ssRNA)
RNA: GGGAGUUCUACAGUCCGACGAUCAAACCUGACUCCUCCUGGCCCUAAAUCCGGUUCUCACAUGUGGAAUCCCCAAGUCCUUUUAGAACCCCACUCGUGGUCACUUCAGGAUCUACUUCUGUUUUAGAACCUCCACAUUCCUGACAACAGAGGAUUGAGCAUCA
B8: chr19:39539560:39539696:-|CDS|ENSG00000176396|unk|FALSE|unique (ssRNA)
RNA: GGGAGUUCUACAGUCCGACGAUCCGGGAACGGAGGCCUGGCUGCGUUGCCCUAUCUCCGUCUCCGCCACCCACUUAGCGUUUUAGGCAUCAAUUACCAGCAGUUUCUCCGCCACUAUCUGGAAAAUUACCCGAUUGCUCCCGGCAACAGAGGAUUGAGCAUCA
B9: chr4:87473334:87473774:-|three_prime_utr|ENSG00000152583|control|control|control (ssRNA)
RNA: GGGAGUUCUACAGUCCGACGAUCCUUUCCAGCAUCCUCCUCUGUUCUAACCACUUCAGAAAUAUAUGCAGCUGUGAUACUUGUAGAUUUAUAUUUAGCAAAAUGUUAGCAUGUAUGACAAGACAAUGAGAGUAAUUGCUUGACCAACAGAGGAUUGAGCAUCA
B10: chr5:180576808:180576909:+|3pUTR|ENSG00000113300|unk|FALSE|unique (ssRNA)
RNA: GGGAGUUCUACAGUCCGACGAUCUAUUUUCCGUGUCCUAAAUAAUUUUCAAUAAUCUAUAAUCCCUAAAAUGCAAUAAAAACUAGUAUGUUUUCACGGUGUAUAUUUUUUUUCAAAAAUUCUGUAACAAAUAUAUUUAAUGUGCAACAGAGGAUUGAGCAUCA
B11: ENSG00000181035:stop:overlap|stop_codon|ENSG00000181035|stop_codon|NA|stop_codon (ssRNA)
RNA: GGGAGUUCUACAGUCCGACGAUCUGGGCAUCAGCUUCACCACCUUCGACCUCAUGCAGAUCCUGCUGCGGCACCUGCAGAGCUAGGGGACCCUGAGCUGCUCUCAGGACGGUGGACCGGUGACCCCUUUGUAUUCUGGGCCCACAACAGAGGAUUGAGCAUCA
B12: chr5:180576808:180576909:+|3pUTR|ENSG00000113300|unk|total|mutant (ssRNA)
RNA: B10 RNA with U83C, A84C
B13: chr19:18196783:18197469:-|three_prime_utr|ENSG00000105649|control|control|control (ssRNA)
RNA: GGGAGUUCUACAGUCCGACGAUCACUACCCGGGCCUGACCCGGCCCCUACCAGCCACGGGCACAAGACCCCUGCUCCUGACUUAGCCCGUCACCCUUAUUUAUUAUUGUAGCUAUUUAUUUAUUUAUUGAAGAUGUCCCCCAGCAACAGAGGAUUGAGCAUCA
B14: chr15:93024873:93024975:+|3pUTR|ENSG00000173575|unk|total|mutant (ssRNA)
RNA: GGGAGUUCUACAGUCCGACGAUCGGUCCAGCUCUGAUUCGGGUCACCACUCCUGCACUUUGGCACCCCAUCCCAUUCCAGCCCCGUUCUGGCCUCCCACUUUGACGGGCACUUGGAGGAGGAGCUGACUGUGUGUGUACCAGCCAACAGAGGAUUGAGCAUCA
B15: chr8:37861146:37861251:-|3pUTR|ENSG00000156675|unk|FALSE|unique (ssRNA)
RNA: GGGAGUUCUACAGUCCGACGAUCCUGUGCAGAGCAAGAAGAUGAUACUUAUUUUUGAAUUUGUAUUUUUAAAACUAGAUUUAUAGACUUUUUUUUUUUUUAACUAGGGCACUUGCUUCCUUCUUAGCUAAAAGCACCAGCUGACAACAGAGGAUUGAGCAUCA
B16: chr7:80742902:80743013:-|3pUTR|ENSG00000075223|msi1_unk|total|mutant (ssRNA)
RNA: GGGAGUUCUACAGUCCGACGAUCUCAGAGUCACAGUUCCCUUUAUUUCACAUAAGCCCAAACUGACCGACAGUAACGGUGUUCCGUUUUAUACUAUAUUUGUGCUAUUUAAUUCUUUCUAUUUUCACAAUUAUUAAAUUGUGUCAACAGAGGAUUGAGCAUCA
B17: chr1:161190761:161190881:-|3pUTR|ENSG00000158859|msi1|FALSE|unique (ssRNA)
RNA: GGGAGUUCUACAGUCCGACGAUCUGCGGGUCACAGGAGGGAGGGGGAAGGCAGGGAGGGCCUGGGCCCCAGUUGUAUUUAUUUAGUAUUUAUUCACUUUUAUUUAGCACCAGGGAAGGGGACAAGGACUAGGGUCCUGGGGAACAACAGAGGAUUGAGCAUCA
B18: chr1:161190761:161190881:-|3pUTR|ENSG00000158859|msi1|total|mutant (ssRNA)
RNA: B17 RNA with U83C, A84C, U104C, A105C, U129C, A130C
B19: chr7:20412070:20412171:+|3pUTR|ENSG00000105855|msi1|total|mutant (ssRNA)
RNA: GGGAGUUCUACAGUCCGACGAUCCUUUUUUUUUAUAAUAAACUUCCAAGAUUUGCUGUCUUCCAGCACUUGAGUUAAAGUACCCGAUACUGCAUUUUGAUGAAGACUAACCCCAUCUCAUAUUCUACCCUAAAGAGAACUGAACAACAGAGGAUUGAGCAUCA
B20: chr1:203709306:203709407:+|CDS|ENSG00000058668|msi1|total|mutant (ssRNA)
RNA: GGGAGUUCUACAGUCCGACGAUCUCCAGAGAAGGAGGGAGGCCUGCCUCGGCAGGUGGGCAACAAGACCGAGUGUGCUCUGCCCGGCUUUGUCACAGAUCUGAAGCAGGAUUAUCAGGCUGUGCGUAAUGAAGUGCCCGAGGACAACAGAGGAUUGAGCAUCA
B21: chr1:225789428:225789553:+|3pUTR|ENSG00000143742|unk|FALSE|unique (ssRNA)
RNA: GGGAGUUCUACAGUCCGACGAUCUUAGAGAAAGUGUUGGGACAGAAAGUACUUUAUGUAACUAAGUGGGCUGUUCAGAAGCUUAGAGGUCAUUUUUUGUAAUUUUCUUUUUAAUUACUUUAGAGAGCUAGGGAUGCAAAUGUUCAACAGAGGAUUGAGCAUCA
B22: chr22:27980698:27980799:-|3pUTR|ENSG00000100154|unk|total|mutant (ssRNA)
RNA: GGGAGUUCUACAGUCCGACGAUCUAACCAUUAAUUUAUUUUAUAAAGAAAGGAAAUGCUGAAAGUCGUAUCCGUACUGAGUUCCGUUGGAGAAUUCCGAUAAGUAAGUAUCUUUCCGGUAAUUCUAAAAUUAAAAUCCUACCCCAACAGAGGAUUGAGCAUCA

For the experiment, the target named is T1, UNK ZnF1-6 (called full-length). The experiment can be described thus: nsRBNS (natural sequence RNA bind-n-seq); RBNS binding buffer (assumed for nsRBNS): 25 mM Tris pH 7.5, 150 mM KCl, 3 mM MgCl2, 0.01% Triton X-100, 500 ug/ml BSA, 20 U/ml SUPERase-In, 4 C; UNK is unkempt and MSI1 is Musashi-1; names of the RNAs are library labels; protein concentration not given here; high values mean tight binding.
On to B1, for which the binding signal was 3.03 enrichment R.
Next, B2: 0.553 enrichment R; B3: 1.95 enrichment R; B4: 1.26 enrichment R.
On to B5, for which the binding signal was 0.507 enrichment R.
Consider B6, for which the binding signal was determined as 1.04 enrichment R.
In turn, B7 returned a binding signal of 0.975 enrichment R.
The molecule B8 displayed a binding signal of 1.3 enrichment R.
For the molecule B9, the binding signal is 2.1 enrichment R.
Take B10: the binding signal is 20.9 enrichment R.
The molecule B11 registered a binding signal of 1.2 enrichment R.
The molecule B12 yielded a binding signal of 10.6 enrichment R.
The molecule B13 came in with a binding signal of 66 enrichment R.
Next, B14: 4.11 enrichment R; B15: 53.1 enrichment R; B16: 1.71 enrichment R.
Turning to B17, the binding signal stood at 32.9 enrichment R.
Molecule B18 showed a binding signal of 2.05 enrichment R.
As for B19, the binding signal was found to be 0.911 enrichment R.
The result for B20 reads 0.691 enrichment R.
In the case of B21, the binding signal worked out at 1.53 enrichment R.
Molecule B22 returned a binding signal of 0.76 enrichment R.
